Shown are actives, neighbours in structure and some others; about 2.4% of the full set was active somewhere.
D2 ag-1: agonists of human D2 dopamine receptor (beta-arrestin). AID 624465. P14416. activation, % (no concentration beside the values). DiscoveRx PathHunter D2 beta-arrestin, luminescence, 90 min; 100% = 57 uM dopamine signal. 360,000 tested, 0.084% active; in the data active = activation above about 40%; inconclusive = between about 15% and that limit
Target sequence (P14416 whole entry, looked up): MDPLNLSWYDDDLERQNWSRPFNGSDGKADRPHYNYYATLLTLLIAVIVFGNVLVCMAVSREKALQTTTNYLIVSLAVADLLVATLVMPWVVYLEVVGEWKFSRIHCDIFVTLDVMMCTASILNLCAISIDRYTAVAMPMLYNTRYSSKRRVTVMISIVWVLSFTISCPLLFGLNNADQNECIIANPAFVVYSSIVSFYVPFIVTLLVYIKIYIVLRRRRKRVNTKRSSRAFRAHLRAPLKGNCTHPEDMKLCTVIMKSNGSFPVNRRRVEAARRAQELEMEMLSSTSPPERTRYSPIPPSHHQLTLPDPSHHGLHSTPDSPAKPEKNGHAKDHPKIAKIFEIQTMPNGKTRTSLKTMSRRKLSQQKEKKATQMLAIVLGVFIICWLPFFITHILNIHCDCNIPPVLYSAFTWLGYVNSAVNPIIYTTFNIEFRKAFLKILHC
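DiscoveRx PathHunter D2 beta-arrestin cells (2,100/well) attached overnight, then compound-stimulated 90 min at 37 C in HBSS/10 mM HEPES/0.1% Tween-20 buffer; beta-galactosidase complementation read by luminescence after 1 h at ambient temperature. Dopamine 57 uM final (EC100) as control.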
D2 PAM-1: positive allosteric modulators of human D2 dopamine receptor; P14416; HEK293 T-REx D2, calcium flux, EC20 dopamine potentiation; potentiation, % at 10 µM; 340,000 tested, 0.34% active;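 active = potentiation over 3 SD above the plate norm, cut at about 30% in these data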; note: 0% is about no effect
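Tetracycline-induced Hek293 Trex D2 cells, force-coupled to calcium, loaded with no-wash calcium dye. Compound added with 180 s kinetic read for agonism, then EC20 dopamine and a further 180 s read for potentiation.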
D2 ag-2: activates the human D2 dopamine receptor; P14416; HEK293 T-REx D2 cells, calcium flux agonist mode; activation, % at 2 µM; 340,000 tested, 0.53% active; AID 485358;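 active = activation over 3 SD above normal in the single-dose calcium agonist read, cut at about 30% in these data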; note: 0% is about no effect
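Calcium-flux readout, 1 cycle/sec over 180 s following compound pin transfer, in inducible HEK293 Trex D2 cells (force-coupled); dopamine controls included. Positive calcium responses during this window marked compounds as potential agonists.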
D2 antag: antagonizes the human D2 dopamine receptor | P14416 | HEK293 TREx D2 cells, calcium flux, dopamine EC80 | inhibition, % at 10 µM | 340,000 tested, 2% active; in the data active = inhibition above about 30%; inactive = below that, where a call was filed; note: 0% is about no effect
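Tetracycline-induced HEK293 TREx cells expressing D2 receptor forced-coupled to calcium signalling, loaded with no-wash calcium dye. Compounds added and calcium flux read 180 s, then dopamine added at EC80 and read a further 180 s.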
D2 PAM-2: potentiates the human D2 dopamine receptor allosterically. P14416. DiscoveRx D2 beta-arrestin cells, luminescence, 90 min; 100% = 57 uM dopamine signal. potentiation, % (test concentration not listed). 360,000 tested, 0.23% active. AID 624464; in the data active = potentiation above about 50%; inconclusive = mostly about 30% to 49%
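PathHunter D2 cells, attached overnight at 37 deg C, received compound in DMSO plus dopamine at EC20 (50 nM final) for 90 min at 37 deg C. Beta-arrestin recruitment was read as luminescence after 1 h with detection reagent at ambient temperature.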
* = called active by the depositor; ? = inconclusive; · = not tested or not shown.

SMILES	D2 ag-1	D2 PAM-1	D2 ag-2	D2 antag	D2 PAM-2
Cc1c(Br)c([N+](=O)[O-])nn1CC(=O)Nc1nccs1	-2.1	52.4*	0.1	-2.0	-3.3
O=C(O)COc1ccccc1-c1nc(-c2ccccc2)c(-c2ccccc2)[nH]1	7.9	8.5	-0.2	-1.7	7.0
N=c1c(C(=O)NCC2CCCO2)cc2c(=O)n3ccccc3nc2n1Cc1ccc(Cl)cc1 (stereo not drawn)	-3.0	-15.3	-0.5	55.3*	-17.1
COc1ccc(CNCCC(c2ccc3c(c2)OCO3)c2ccccc2OC)cc1 (stereo not drawn)	·	-33.4	1.9	·	·
O=Cc1ccc(-c2cccs2)s1	-1.1	·	·	·	-18.5
Cn1c(-c2ccccc2)cnc1SCC(=O)N1CCCc2ccccc21	-1.7	-9.2	-0.5	-15.0	-7.9
CCOC(=O)c1sc(-c2ccccc2)nc1C	0.6	2.1	0.5	0.4	1.0
NC(Cc1ccc(C(F)(F)F)cc1)c1csc(NC(=O)NCCc2ccccc2)n1 (stereo not drawn)	11.6	·	·	·	-19.1
[O-][n+]1onc2c3cc(-c4ccccc4)nnc3ccc21	7.6	3.0	-1.2	-23.2	52.7*
CC1Cc2ccccc2N1S(=O)(=O)c1nnc(NC(=O)c2ccccc2Br)s1 (stereo not drawn)	·	-8.1	-0.6	·	·
COc1ccccc1CNC(=O)CSc1nc(=O)[nH]c2c1CCC2	·	7.9	0.7	·	·
COc1ccc(CN2CCN(c3ccccc3OC)CC2)c(OC)c1	-1.4	-21.4	0.2	91.2*	-63.7
CC1CC1c1ccc(/C=C(\C#N)C(=O)Nc2ccc(Cl)cc2)o1 (stereo not drawn)	-2.5	-25.1	-0.4	75.7*	-35.4
Cc1cccc(NC(=O)C2CCC(CNS(=O)(=O)c3ccc4c(c3)CCCC(=O)N4)CC2)c1C (stereo not drawn)	·	-2.5	0.3	·	·
CC(C)CCC(CCN1CCOCC1)c1ccc2c(c1)OCO2 (stereo not drawn)	-0.4	2.5	0.1	30.9*	-14.0
O=C(CN1CCSC1=O)N1CCN(S(=O)(=O)c2ccccc2)CC1	-1.6	-2.4	0.0	37.3*	-4.2
CCn1nc(CC(=O)Nc2ccc(-n3cnnn3)c(OC)c2)c2ccccc2c1=O	1.2	1.5	1.0	34.6*	-22.9
Cc1ccc(CNC(=O)c2oc3ccc(S(=O)(=O)N4CCC5(CC4)OCCO5)cc3c2C)cc1	1.9	-8.5	·	·	17.0
Cc1oc2ccc(O)cc2c1C(=O)c1ccc(Cl)cc1	2.3	-3.3	-0.3	8.0	-12.2
COc1ccc(-c2nnc(Nc3ccc(OCC(N)=O)cc3)c3ccccc23)cc1	·	1.2	-1.0	·	·
Cn1c(N)c(C(=O)Nc2ccccc2)c(=O)[nH]c1=O	0.5	·	·	·	-6.2
Cc1ccccc1OCC(=O)OCC(=O)Nc1ccc(Cl)cn1	-3.2	-11.9	0.5	30.6*	-4.0
CN1/C(=C/C=C(/C#N)C(N)=O)C(C)(C)c2ccccc21	-6.9	·	·	·	-19.3
CCC(C(=O)Nc1cc(OC)c(NC(=O)c2ccccc2)cc1OC)c1ccccc1 (stereo not drawn)	0.6	15.9	-0.8	41.9*	-2.8
O=C(CSc1nc(=O)[nH]c2c1CCCC2)NCc1ccc(Cl)cc1	·	-2.6	0.3	·	·
SMILES	D2 ag-1	D2 PAM-1	D2 ag-2	D2 antag	D2 PAM-2
CCN(CC(=O)NCc1ccc(F)cc1)C(=O)/C=C/c1ccc(OC)c(S(=O)(=O)NC(C)C)c1	-2.4	-8.3	-0.7	33.5*	-6.6
O=C(CN1CCN(c2ccccc2O)CC1)Nc1ccc2c(c1)CCC2	-0.1	-23.2	-0.8	66.8*	-16.1
Cc1ccc(S(=O)(=O)CCN2CCN(c3ccccc3)CC2)cc1	-0.1	-16.5	8.5	30.2*	-12.1
Cc1ccc(NC(=O)N2CCCC2C(=O)NCC2CCCCC2)cc1 (stereo not drawn)	-0.8	-5.2	-0.4	35.3*	-6.4
CC(=O)NC1CC2CCCC(C1)N2C(=O)Nc1c(C)cccc1C (stereo not drawn)	0.7	·	·	·	-5.7
CCOC(=O)c1c(C)oc2nc(C)nc(N3CCN(c4ccc(C(C)=O)cc4)CC3)c12	·	-2.6	-0.3	·	·
CCN(CC)c1ccc(/C=C(/C#N)C(=O)NC(C)C)o1	-4.1	-6.9	9.5	8.8	-8.6
CCN(CC)c1ccc2cc(-c3nc4ccccc4n3C)c(=O)oc2c1	1.6	-8.3	71.6*	39.6*	6.5
O=C(CN1CCN(Cc2ccccc2)CC1)Nc1cccc(C(F)(F)F)c1	-1.6	-23.9	0.1	39.2*	-13.8
CCN(CC)S(=O)(=O)c1ccc2c(c1)N(CC(=O)Nc1c(C)cc(C)cc1C)C(=O)C1CCCN21 (stereo not drawn)	·	-3.8	-0.6	·	·
C[C@@H]1CCCCO[C@@H](CN(C)Cc2ccc(C(F)(F)F)cc2)[C@@H](C)CN([C@H](C)CO)C(=O)c2cc(N(C)C)ccc2O1	-11.2	·	·	·	-2.7
Cc1ccc(NS(=O)(=O)c2ccc3c(c2)N(C)C(=O)CC(=O)N3C)cc1Cl	·	-8.6	-1.3	·	·
O=C(Cn1c(=O)c2cccn2c2cccnc21)NCCCN1CCN(c2ccc(F)cc2)CC1	0.8	-26.6	20.2	54.0*	-53.8
COCCn1nnnc1C(c1cc2cccc(C)c2[nH]c1=O)N1CCN(c2ccccc2F)CC1 (stereo not drawn)	-1.0	-11.5	12.0	34.3*	-38.4
Cc1cc(S(=O)(=O)N2CC(=O)N(CCc3ccccc3)C(=O)C2)ccc1F	-2.7	31.4*	0.1	-2.0	-3.2
COc1ccc(NC(=O)c2ccc3ccccc3c2)cc1	5.1	8.7	0.3	1.8	-0.6
CCN1CCC[C@H]1CNC(=O)c1cc(S(N)(=O)=O)ccc1OC	·	-22.5	0.6	87.4*	·
S=c1[nH]nc(COc2ccccc2)n1/N=C/c1ccccc1Br	-1.0	-2.5	-1.2	38.1*	-11.0
CCOC(=O)C1(CCOC)CCN(Cc2nc(C(C)C)cs2)CC1	0.5	-3.3	-1.6	32.8*	-9.2
Cc1c(C(=O)N2CCN(S(=O)(=O)c3ccccc3)CC2)oc2ccccc12	-4.8	-7.6	0.0	34.4*	2.6
COc1cc2c(cc1OC)-c1cc(Nc3ccc4c(c3)OCCO4)nc(=O)n1CC2	-0.3	57.2*	-0.6	-3.0	1.9
Cc1ccc(CNC(=O)C2CCN(C(=O)c3cnn(-c4ccccc4)c3-n3cccc3)CC2)cc1	·	·	0.2	·	·
COc1cc2c(cc1OC)C(c1ccc(F)cc1)N(c1ccc(F)cc1)C(=O)C2 (stereo not drawn)	·	1.8	1.4	·	·
O=C(c1ccc2c(c1)OCO2)C1CCCN(C2CCN(CCc3ccccc3)CC2)C1 (stereo not drawn)	-1.5	-27.8	-0.9	69.8*	-11.8
CC1CCCN(Cc2ccc(OCc3ccccc3)cc2)C1 (stereo not drawn)	0.1	-13.9	-0.6	46.3*	-34.6
CCOC(=O)[C@@H]1[C@H]2COc3ccc(Br)cc3[C@H]2N2C(=O)N(c3ccc(Br)cc3)C(=O)[C@]12C	1.3	-11.4	0.5	-4.5	-27.2
CCCCCCN1C[C@H](n2cc(C3CC3)nn2)[C@@H](O)C[C@@H]1c1ccc(Cl)cc1	-0.5	·	·	·	·
Cc1cc(NC(=O)C(C)Sc2nc(-c3cccs3)nc3ccccc23)no1 (stereo not drawn)	0.5	32.2*	1.1	10.3	-9.2
